PubChem BioAssay AID1159580 (chemical genetic matrix, 2015)
Hit rate of the full screen: of about 5,500 compounds, about 2,000 (36%) were called active. Not shown: some 18% with an inconclusive outcome. Some of the results follow. A number with no mark means an inactive call. No stated cut-off is given here; in the data, active means normalized growth mostly below about 0.91 (no sharp cut-off); inconclusive means no clear call, values can overlap the other calls; inactive means mostly above about 0.92.

Test: chemical genetic growth profiling, strain panel (AID 1159580);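 further: tested at 20 µM; growth read once vehicle control cultures reached saturation at 30 °C; 1 = growth at the plate median or of vehicle wells; lower values mean less growth of the strain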
Conditions: growth OD
[1] = S. cerevisiae deletion strains, locus YAL013W, strain DEP1, active compounds read low
[2] = S. cerevisiae deletion strains, locus YBR229C, strain ROT2, active compounds read low
[3] = S. cerevisiae deletion strains, locus YCL061C, strain MRC1, active compounds read low
[4] = S. cerevisiae deletion strains, locus YDL101C, strain DUN1, active compounds read low
[5] = S. cerevisiae deletion strains, locus YDR150W, strain NUM1, active compounds read low
[6] = S. cerevisiae deletion strains, locus YEL061C, strain CIN8, active compounds read low
[7] = S. cerevisiae deletion strains, locus YGR078C, strain PAC10, active compounds read low
[8] = S. cerevisiae deletion strains, locus YHR030C, strain SLT2, active compounds read low
[9] = S. cerevisiae deletion strains, locus YHR087W, strain rtc3, active compounds read low
[10] = S. cerevisiae deletion strains, locus YJR043C, strain POL32, active compounds read low
[11] = S. cerevisiae deletion strains, locus YJR075W, strain HOC1, active compounds read low
[12] = S. cerevisiae deletion strains, locus YLR039C, strain RIC1, active compounds read low
[13] = S. cerevisiae deletion strains, locus YLR058C, strain SHM2 (second series), active compounds read low
[14] = S. cerevisiae deletion strains, locus YLR085C, strain ARP6, active compounds read low
[15] = S. cerevisiae deletion strains, locus YLR262C, strain YPT6, active compounds read low
[16] = S. cerevisiae deletion strains, locus YML094W, strain GIM5, active compounds read low
[17] = S. cerevisiae deletion strains, locus YMR219W, strain ESC1, active compounds read low
[18] = S. cerevisiae deletion strains, locus YMR263W, strain SAP30, active compounds read low
[19] = S. cerevisiae deletion strains, locus YNL153C, strain GIM3, active compounds read low
[20] = S. cerevisiae deletion strains, locus YNL298W, strain CLA4 (second series), active compounds read low
[21] = S. cerevisiae deletion strains, locus YNL322C, strain KRE1, active compounds read low
[22] = S. cerevisiae deletion strains, locus YNR030W, strain Alg12, active compounds read low
[23] = S. cerevisiae deletion strains, locus YOL006C, strain TOP1, active compounds read low
[24] = S. cerevisiae deletion strains, locus YPL055C, strain LGE1, active compounds read low
[25] = S. cerevisiae deletion strains, locus YPL241C, strain CIN2, active compounds read low
[26] = S. cerevisiae deletion strains, locus YPR135W, strain CTF4, active compounds read low
[27] = S. cerevisiae deletion strains, locus YAL040C, strain CLN3, active compounds read low
[28] = S. cerevisiae deletion strains, locus YCL061C, strain MRC1 (second series), active compounds read low
[29] = S. cerevisiae deletion strains, locus YDR363W, strain ESC2, active compounds read low
[30] = S. cerevisiae deletion strains, locus YER002W, strain NOP16, active compounds read low
[31] = S. cerevisiae deletion strains, locus YGR229C, strain SMI1, active compounds read low
[32] = S. cerevisiae deletion strains, locus YNL175C, strain NOP13, active compounds read low
[33] = S. cerevisiae deletion strains, locus YNL197C, strain WHI3, active compounds read low
[34] = S. cerevisiae deletion strains, locus YNL224C, strain SQS1, active compounds read low
[35] = S. cerevisiae deletion strains, locus YOR083W, strain WHI5 (second series), active compounds read low
[36] = S. cerevisiae deletion strains, locus YDL134C, strain PPH21, active compounds read low
[37] = S. cerevisiae deletion strains, locus YJL187C, strain SWE1, active compounds read low
[38] = S. cerevisiae deletion strains, locus YKL190W, strain CNB1, active compounds read low
[39] = S. cerevisiae deletion strains, locus YNL128W, strain TEP1, active compounds read low
[40] = S. cerevisiae deletion strains, locus YMR307W, strain GAS1, active compounds read low

Question: With `COc1ccccc1N1CCN(C(=O)Nc2cc(Cl)cc(Cl)c2)CC1` as the compound, how does the normalized growth [1] read?
Answer: 0.934

Question: What about the normalized growth [2] of the same compound?
Answer: 0.988

Question: And the normalized growth [3]?
Answer: 0.927

Question: And the normalized growth [4]?
Answer: 0.967

Question: And the normalized growth [5]?
Answer: 0.854

Question: What about the normalized growth [6] of the same compound?
Answer: 0.914

Question: What about the normalized growth [7] of the same compound?
Answer: 0.965

Question: What about the normalized growth [8] of the same compound?
Answer: 0.434 (active)

Question: What about the normalized growth [9] of the same compound?
Answer: 0.97

Question: And the normalized growth [10]?
Answer: 0.971

Question: What about the normalized growth [11] of the same compound?
Answer: 0.986

Question: And the normalized growth [12]?
Answer: 1.09

Question: What about the normalized growth [13] of the same compound?
Answer: 1

Question: What about the normalized growth [14] of the same compound?
Answer: 0.511 (active)

Question: And the normalized growth [15]?
Answer: 1.05

Question: What about the normalized growth [16] of the same compound?
Answer: 0.823 (active)

Question: And the normalized growth [17]?
Answer: 1

Question: And the normalized growth [18]?
Answer: 0.937

Question: And the normalized growth [19]?
Answer: 0.975

Question: What about the normalized growth [20] of the same compound?
Answer: 0.715 (active)

Question: What about the normalized growth [21] of the same compound?
Answer: 0.984

Question: What about the normalized growth [22] of the same compound?
Answer: 0.877 (active)

Question: What about the normalized growth [23] of the same compound?
Answer: 0.857

Question: And the normalized growth [24]?
Answer: 0.761 (active)

Question: And the normalized growth [25]?
Answer: 0.716 (active)

Question: What about the normalized growth [26] of the same compound?
Answer: 0.667

Question: What about the normalized growth (S. cerevisiae strains, strain wild type, active compounds read low) of the same compound?
Answer: 0.922

Question: With `COc1ccccc1N1CCN(CCN(C(=O)c2ccc(I)cc2)c2ccccn2)CC1` as the compound, how does the normalized growth [27] read?
Answer: 0.976

Question: What about the normalized growth [28] of the same compound?
Answer: 0.988

Question: And the normalized growth [29]?
Answer: 0.943

Question: What about the normalized growth [30] of the same compound?
Answer: 1.01

Question: What about the normalized growth [31] of the same compound?
Answer: 0.984

Question: What about the normalized growth [32] of the same compound?
Answer: 0.983

Question: And the normalized growth [33]?
Answer: 0.996

Question: What about the normalized growth [34] of the same compound?
Answer: 0.987

Question: And the normalized growth [21]?
Answer: 0.977

Question: What about the normalized growth [35] of the same compound?
Answer: 0.997

Question: What about the normalized growth [24] of the same compound?
Answer: 0.964

Question: What about the normalized growth [25] of the same compound?
Answer: 0.995

Question: What does the source list for `COc1cc(NC(=S)N2CCN(c3ccccc3OC)CC2)c(OC)cc1Cl`?
Answer: normalized growth [1]: 1.01; normalized growth [2]: 0.992; normalized growth [3]: 0.984; normalized growth [4]: 1; normalized growth [36]: 1.01; normalized growth [5]: 0.92; normalized growth [6]: 1; normalized growth [7]: 1.01; normalized growth [8]: 0.95; normalized growth [9]: 1.01; normalized growth [37]: 0.997; normalized growth [10]: 0.984; normalized growth [11]: 0.999; normalized growth [38]: 1.02; normalized growth [12]: 0.949; normalized growth [13]: 1.01; normalized growth [14]: 1.14; normalized growth [15]: 0.962; normalized growth [16]: 0.995; normalized growth [17]: 1; normalized growth [18]: 0.924; normalized growth [39]: 1.02; normalized growth [19]: 0.98; normalized growth [20]: 1; normalized growth [21]: 0.997; normalized growth [22]: 1.01; normalized growth [24]: 0.9; normalized growth [25]: 0.895; normalized growth [26]: 0.966

Question: With `O=C(NC1CCCCC1)N1CCN(c2ncccc2C(F)(F)F)CC1` as the compound, how does the normalized growth [1] read?
Answer: 1.01

Question: What about the normalized growth [2] of the same compound?
Answer: 0.994

Question: And the normalized growth [3]?
Answer: 0.984

Question: What about the normalized growth [4] of the same compound?
Answer: 0.998

Question: What about the normalized growth [36] of the same compound?
Answer: 0.982

Question: And the normalized growth [5]?
Answer: 0.978

Question: And the normalized growth [6]?
Answer: 0.998

Question: What about the normalized growth [7] of the same compound?
Answer: 1

Question: What about the normalized growth [8] of the same compound?
Answer: 0.994

Question: What about the normalized growth [9] of the same compound?
Answer: 1.01

Question: What about the normalized growth [10] of the same compound?
Answer: 0.979

Question: What about the normalized growth [11] of the same compound?
Answer: 0.99

Question: And the normalized growth [38]?
Answer: 0.989

Question: And the normalized growth [12]?
Answer: 1.01

Question: What about the normalized growth [13] of the same compound?
Answer: 0.987

Question: What about the normalized growth [14] of the same compound?
Answer: 0.996

Question: What about the normalized growth [15] of the same compound?
Answer: 0.993

Question: And the normalized growth [16]?
Answer: 1.01

Question: What about the normalized growth [17] of the same compound?
Answer: 0.991

Question: What about the normalized growth [18] of the same compound?
Answer: 0.988

Question: What about the normalized growth [40] of the same compound?
Answer: 0.851

Question: What about the normalized growth [39] of the same compound?
Answer: 0.986

Question: And the normalized growth [19]?
Answer: 0.988

Question: What about the normalized growth [20] of the same compound?
Answer: 0.986

Question: What about the normalized growth [21] of the same compound?
Answer: 1

Question: And the normalized growth [22]?
Answer: 1

Question: And the normalized growth [23]?
Answer: 0.966

Question: What about the normalized growth [24] of the same compound?
Answer: 1.01

Question: And the normalized growth [25]?
Answer: 0.985

Question: And the normalized growth [26]?
Answer: 1.01

Question: Which normalized growth [1] does the source give for `COc1ccccc1N1CCN(CCCCN2C(=O)c3ccccc3C2=O)CC1` here?
Answer: 1

Question: And the normalized growth [27]?
Answer: 0.99

Question: What about the normalized growth [28] of the same compound?
Answer: 0.995

Question: And the normalized growth [29]?
Answer: 0.963

Question: What about the normalized growth [30] of the same compound?
Answer: 1.01

Question: And the normalized growth [7]?
Answer: 0.985

Question: And the normalized growth [31]?
Answer: 1.02

Question: What about the normalized growth [11] of the same compound?
Answer: 0.993

Question: What about the normalized growth [18] of the same compound?
Answer: 1

Question: What about the normalized growth [19] of the same compound?
Answer: 0.99

Question: And the normalized growth [32]?
Answer: 0.979

Question: What about the normalized growth [33] of the same compound?
Answer: 0.981

Question: What about the normalized growth [34] of the same compound?
Answer: 1

Question: What about the normalized growth [35] of the same compound?
Answer: 0.985

Question: And the normalized growth [24]?
Answer: 0.971

Question: What about the normalized growth [25] of the same compound?
Answer: 1

Question: For `COc1ccccc1N1CCN(C(=O)C(C)Nc2ccccn2)CC1` (stereo not given), which normalized growth [1] is on record?
Answer: 0.994

Question: What about the normalized growth [2] of the same compound?
Answer: 1

Question: And the normalized growth [4]?
Answer: 0.985

Question: And the normalized growth [5]?
Answer: 0.986

Question: And the normalized growth [6]?
Answer: 1.01

Question: And the normalized growth [7]?
Answer: 0.986

Question: And the normalized growth [8]?
Answer: 0.952

Question: What about the normalized growth [9] of the same compound?
Answer: 1.01

Question: And the normalized growth [37]?
Answer: 0.994

Question: What about the normalized growth [10] of the same compound?
Answer: 1

Question: What about the normalized growth [11] of the same compound?
Answer: 1.02

Question: What about the normalized growth [12] of the same compound?
Answer: 0.997

Question: And the normalized growth [13]?
Answer: 0.996

Question: What about the normalized growth [14] of the same compound?
Answer: 1.04

Question: What about the normalized growth [15] of the same compound?
Answer: 0.996

Question: And the normalized growth [16]?
Answer: 0.984

Question: And the normalized growth [17]?
Answer: 0.999

Question: And the normalized growth [18]?
Answer: 1.04

Question: And the normalized growth [40]?
Answer: 1.09

Question: What about the normalized growth [19] of the same compound?
Answer: 1.02

Question: What about the normalized growth [20] of the same compound?
Answer: 0.997

Question: What about the normalized growth [21] of the same compound?
Answer: 0.999

Question: What about the normalized growth [22] of the same compound?
Answer: 1

Question: And the normalized growth [24]?
Answer: 1.01

Question: And the normalized growth [25]?
Answer: 1.24 [resistant] (active)

Question: What about the normalized growth [26] of the same compound?
Answer: 1
